Assay outcomes: PubChem, National Center for Advancing Translational Sciences (NCATS)
Hits are enriched below; roughly 2.4% of the tested compounds scored in any of these assays.
Hsp90 Hop PPI: changes Hsp90-Hop TPR2A binding signal, up or down; 71,000 tested, 0.44% active; AlphaScreen TPR2A-His6 binding biotin-Hsp90 C-terminal peptide; Potency, µM (doses to about 57 µM), without a hit: at the top dose activity change, negative = inhibition; active = well fitted curve in either direction with a large enough effect; inconclusive = small, poorly fitted or top-dose-only effect, or another doubt; note: potency is the fitted concentration of half-maximal effect; % is set by controls: 0 for no effect and ±100 for the full control effect
DNA Pol III inh: DNA polymerase III holoenzyme inhibition. 71,000 tested, 0.25% active. Potency, µM (series often up to 57.1 µM), for the others: top-dose activity change, negative = inhibition. reconstituted DNA polymerase III holoenzyme replication, biochemical; note: potency is the fitted concentration of half-maximal effect; % is set by controls: 0 for no effect and ±100 for the full control effect
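Reconstituted *E. coli* holoenzyme (0.35 nM Pol III, 1 nM beta, 154 nM SSB, 2 nM primase) was preincubated with compound for 15 min at RT. Synthesis on 1.4 nM ssM13Gori ran 35 min, then was stopped with PicoGreen/EDTA and read as dsDNA fluorescence.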
TsaE inh: YjeE (TsaE) inhibition, E. coli; purified YjeE enzyme, qHTS inhibition assay; Potency, µM; 71,000 tested, 0.05% active
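Fluorescence polarization of a BODIPY Texas Red–ADP probe (2 uM) bound to purified YjeE (10 uM) was read after 15 min room-temperature incubation with compounds. Loss of polarization marks inhibitors; ADP serves as titrated control.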
Tau fil binding: tau filament binding; Potency, µM (series often up to 57.1 µM), inactives show at the top dose activity change, negative = inhibition; P10636; AID 596; recombinant tau filaments, thioflavin S fluorescence, 15 h; filaments grown with octadecylsulfate alongside compound; 71,000 tested, 2% active;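 note: potency is the fitted concentration of half-maximal effect; % is set by controls: 0 for no effect and ±100 for the full control effect; actives lower thioflavin S fluorescence by blocking filaments or displacing dye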
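ThS-based fibril read: tau 1 uM final, inducer ODS 30 uM final, 37 C for 15 h, ex 450/em 510 nm.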
BRCT PPI red: BRCT-phosphoprotein interaction inhibition (red fluorophore) | P38398 | BRCT-phosphopeptide binding, red fluorescence polarization | Potency, µM (series often up to 76.9 µM), for the others: top-dose activity change, negative = inhibition, most hits filed as inhibitors | 75,000 tested, 0.03% active; note: % is set by controls: 0 for no effect and ±100 for the full control effect
Target sequence (P38398 whole entry, looked up): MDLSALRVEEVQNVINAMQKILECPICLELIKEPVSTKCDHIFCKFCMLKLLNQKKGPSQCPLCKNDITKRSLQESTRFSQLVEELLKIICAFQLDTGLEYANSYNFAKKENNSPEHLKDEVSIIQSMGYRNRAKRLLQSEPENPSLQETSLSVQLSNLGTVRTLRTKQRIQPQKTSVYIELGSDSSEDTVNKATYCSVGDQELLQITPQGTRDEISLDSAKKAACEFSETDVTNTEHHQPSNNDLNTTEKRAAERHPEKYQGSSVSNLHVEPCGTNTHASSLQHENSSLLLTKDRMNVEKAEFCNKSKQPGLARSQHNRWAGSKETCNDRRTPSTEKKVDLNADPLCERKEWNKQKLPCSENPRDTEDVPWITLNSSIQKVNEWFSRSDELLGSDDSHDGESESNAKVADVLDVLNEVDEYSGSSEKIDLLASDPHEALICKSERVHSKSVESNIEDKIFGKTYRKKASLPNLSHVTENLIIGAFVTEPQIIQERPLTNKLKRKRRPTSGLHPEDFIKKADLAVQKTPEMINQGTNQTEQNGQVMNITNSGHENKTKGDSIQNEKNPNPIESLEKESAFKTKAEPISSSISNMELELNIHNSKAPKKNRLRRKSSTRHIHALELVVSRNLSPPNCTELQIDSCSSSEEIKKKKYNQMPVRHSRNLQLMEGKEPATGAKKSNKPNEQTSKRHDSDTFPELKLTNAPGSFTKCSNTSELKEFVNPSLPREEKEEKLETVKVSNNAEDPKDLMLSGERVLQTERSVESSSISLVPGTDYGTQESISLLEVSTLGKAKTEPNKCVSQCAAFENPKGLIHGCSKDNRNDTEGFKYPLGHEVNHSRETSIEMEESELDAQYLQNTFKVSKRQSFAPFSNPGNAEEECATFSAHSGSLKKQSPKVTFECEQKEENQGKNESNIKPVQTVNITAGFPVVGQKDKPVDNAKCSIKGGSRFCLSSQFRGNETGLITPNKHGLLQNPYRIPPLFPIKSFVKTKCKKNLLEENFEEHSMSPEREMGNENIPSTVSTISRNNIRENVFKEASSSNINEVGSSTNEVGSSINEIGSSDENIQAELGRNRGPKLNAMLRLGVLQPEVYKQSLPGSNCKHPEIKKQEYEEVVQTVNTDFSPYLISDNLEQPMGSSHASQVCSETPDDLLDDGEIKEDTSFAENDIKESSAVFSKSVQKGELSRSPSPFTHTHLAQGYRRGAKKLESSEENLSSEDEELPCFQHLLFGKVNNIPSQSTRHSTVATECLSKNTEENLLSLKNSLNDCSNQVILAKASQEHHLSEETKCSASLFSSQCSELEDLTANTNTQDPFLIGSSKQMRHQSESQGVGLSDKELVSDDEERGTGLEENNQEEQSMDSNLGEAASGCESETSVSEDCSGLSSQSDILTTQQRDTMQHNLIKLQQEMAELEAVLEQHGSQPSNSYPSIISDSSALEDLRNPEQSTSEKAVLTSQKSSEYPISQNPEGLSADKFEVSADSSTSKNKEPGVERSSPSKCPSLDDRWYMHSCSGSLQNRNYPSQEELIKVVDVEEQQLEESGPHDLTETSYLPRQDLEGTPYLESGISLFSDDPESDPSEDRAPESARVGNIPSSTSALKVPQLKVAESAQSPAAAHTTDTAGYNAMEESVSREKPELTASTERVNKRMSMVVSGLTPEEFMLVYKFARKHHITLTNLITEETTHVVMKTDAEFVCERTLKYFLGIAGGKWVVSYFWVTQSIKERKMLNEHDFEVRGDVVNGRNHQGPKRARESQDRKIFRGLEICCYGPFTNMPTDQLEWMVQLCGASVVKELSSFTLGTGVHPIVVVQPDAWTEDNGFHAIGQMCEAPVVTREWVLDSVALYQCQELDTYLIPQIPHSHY
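Rhodamine-labelled pBACH1 10-mer (100 nM) bound to BRCT domain (100 nM) at pH 7.3; compounds incubated 12 min room temperature, polarization read. Free peptide defines full inhibition; unlabelled decapeptide titrated as control.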
BRCT inh green: BRCA1 BRCT-phosphoprotein interaction inhibition. Potency, µM (top dose mostly 76.9 µM), for the others: at the top dose activity change, negative = inhibition, most hits filed as inhibitors. P38398. BRCA1 BRCT-phosphopeptide binding, green fluorescence polarization. 75,000 tested, 0.05% active. AID 875;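 note: potency is the fitted concentration of half-maximal effect; plate controls were peptide without protein for full effect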
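Fluorescence polarization: His-tagged BRCT (~35 kDa BRCA1 C-terminus, 250 nM) bound to 100 nM fluorescein-labeled phosphorylated 10-aa BACH1 peptide, pH 7.3 phosphate buffer with DTT and Tween 20. Compounds incubated 12 min at room temperature; inhibition read as lowered polarization.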
Active calls of the source: *; [ ] = dose if it differs, or a comment. Unless noted, calls come from the whole dose curve; as a rule, active = well fitted curve in the direction sought with a large enough effect; inconclusive = small, poorly fitted or top-dose-only effect, or another doubt; inactive = no such curve, though single readings can be large; an effect the other way counts as inactive or inconclusive.

Cc1cccn2c(=O)c3cc(C(=O)NC(C)c4ccccc4)c(=N)n(CCCn4ccnc4)c3nc12 (configuration not stated) was read as Hsp90 Hop PPI -21%, DNA Pol III inh -24%, TsaE inh inactive, Tau fil binding 1.3µM*, BRCT PPI red 0% and BRCT inh green -1%.
`OCCN1CCN(C(c2cccs2)c2ccc3cccnc3c2O)CC1` (configuration not stated) gave Hsp90 Hop PPI 32µM*, DNA Pol III inh -6%, TsaE inh inactive, Tau fil binding 6.3µM*, BRCT PPI red -1% and BRCT inh green -2%.
For O=C1C=CC2=C3c4cc(O)c(O)cc4C[C@@]3(O)COC2=C1O the results were Hsp90 Hop PPI inconclusive, DNA Pol III inh 0.02µM*, TsaE inh inconclusive and Tau fil binding inconclusive.
Screening CCc1ccc2nc(NC3=NCN(CCCN4CCOCC4)CN3)nc(C)c2c1 returned Hsp90 Hop PPI -3%, DNA Pol III inh -2%, TsaE inh inactive, Tau fil binding 28%, BRCT PPI red -1% and BRCT inh green 0%.
Screening c1ccc(-c2noc(CN3CCN(c4ccccc4)CC3)n2)cc1 returned Hsp90 Hop PPI 1%[2.3 µM], DNA Pol III inh -1%, TsaE inh inactive, Tau fil binding 4%, BRCT PPI red 1% and BRCT inh green -2%.
For O=C1C2=CC[C@H]3C(=O)N(c4cccc(Oc5ccccc5)c4)C(=O)[C@@H]3[C@@H]2[C@H](O)[C@@H]2O[C@H]12 the results were BRCT PPI red 1%[15.4 µM] and BRCT inh green -1%[15.4 µM].
For O=C(O)CCCC[C@H]1CCSS1 the results were Hsp90 Hop PPI 1%, DNA Pol III inh -6%, TsaE inh inactive, Tau fil binding -9%, BRCT PPI red 3% and BRCT inh green -4%.
Screening COC(=O)NC(CC(C)=O)c1ccc(F)cc1 (configuration not stated) returned BRCT PPI red 2%[15.4 µM] and BRCT inh green -2%[15.4 µM].
Screening COc1ccc(N2CCN(Cc3nc(-c4ccc(Cl)cc4Cl)no3)CC2)cc1 returned Hsp90 Hop PPI -14%, DNA Pol III inh 6%, TsaE inh inactive, Tau fil binding 13µM*, BRCT PPI red 0% and BRCT inh green -8%.
For NCCC[C@@](N)(C(=O)O)C(F)F the results were Hsp90 Hop PPI -2%, DNA Pol III inh 2%, TsaE inh inactive, Tau fil binding -4%, BRCT PPI red 2% and BRCT inh green -3%.
`Cc1nnc(N2CCN(Cc3ccccc3)CC2)[nH]c1=O` gave Hsp90 Hop PPI -6%, DNA Pol III inh 0%, TsaE inh inactive, Tau fil binding 2%, BRCT PPI red 2% and BRCT inh green 0%.
Screening COc1cccc(-c2nc(=S)c3c(n2Cc2ccco2)CCCC3)c1 returned Hsp90 Hop PPI -8%, DNA Pol III inh -14%, TsaE inh inactive, Tau fil binding 16µM*, BRCT PPI red 2% and BRCT inh green -1%.
Screening C=CCc1cccc(C2NC(C(=O)O)CCC2C)c1 (configuration not stated) returned BRCT PPI red 0%[15.4 µM] and BRCT inh green 0%[15.4 µM].
Screening O=C1c2ccccc2C(=O)N1CCCSc1nc2ccccc2o1 returned Hsp90 Hop PPI inconclusive, DNA Pol III inh -2%[11.4 µM], TsaE inh inactive, Tau fil binding 4µM*, BRCT PPI red -3% and BRCT inh green 1%.
`CC(/C=C/C=C(C)/C=C/C(=O)O)=C\C=C\C=C(C)\C=C\C=C(C)\C=C\C(=O)O` gave Hsp90 Hop PPI 0%, DNA Pol III inh 2.5µM*, TsaE inh inactive, Tau fil binding 3.2µM*, BRCT PPI red -3% and BRCT inh green -5%.
For C[N+]1(C)CCc2cc(O)c(O)cc2[C@H]1Cc1ccc(O)c(O)c1 the results were Hsp90 Hop PPI -7%[11 µM], DNA Pol III inh -13%[11.4 µM], TsaE inh inactive, Tau fil binding 3%[11.4 µM], BRCT PPI red 1%[15.4 µM] and BRCT inh green 0%[15.4 µM].
Screening CC(=O)O[C@@H]1C[C@]2(C)[C@H](C[C@@H](O)[C@H]3[C@@]4(C)CC[C@@H](O)[C@@H](C)[C@@H]4CC[C@@]32C)/C1=C(\CCC=C(C)C)C(=O)O returned Hsp90 Hop PPI -5%, DNA Pol III inh -8%, TsaE inh inactive, Tau fil binding 6%, BRCT PPI red -1% and BRCT inh green -2%.
For Nc1ccc(-c2ccc3ccccc3n2)cc1 the results were BRCT PPI red 1% and BRCT inh green -2%.
For O=C1SC(SCc2ccccc2)=N/C1=C\c1ccco1 the results were Hsp90 Hop PPI -23%, DNA Pol III inh -21%, TsaE inh inactive, Tau fil binding inconclusive, BRCT PPI red -4% and BRCT inh green -1%.
Screening OC[C@@H]1O[C@@H](n2cnc3c(NCCc4ccccc4)ncnc32)[C@@H](O)[C@H]1O returned Hsp90 Hop PPI -8%, DNA Pol III inh -5%, TsaE inh inactive and Tau fil binding -4%.
Screening O=C(c1cc(-c2ccco2)on1)N1CCN(c2ccccc2)CC1 returned Hsp90 Hop PPI -2%, DNA Pol III inh -6%, TsaE inh inactive, Tau fil binding -21%, BRCT PPI red -1% and BRCT inh green 1%.
`CCN(CC)c1ccc(NC(=O)C2CC3CCC2C3)cc1` (configuration not stated) gave Hsp90 Hop PPI -29%, DNA Pol III inh -2%, TsaE inh inactive, Tau fil binding 25µM*, BRCT PPI red 0% and BRCT inh green 1%.
For C[C@@](O)(CNS(=O)(=O)c1ccccc1)c1ccccc1 the results were Hsp90 Hop PPI -3%[11 µM], DNA Pol III inh 5%[11.4 µM], TsaE inh inactive, Tau fil binding -2%[11.4 µM], BRCT PPI red 1%[15.4 µM] and BRCT inh green 0%[15.4 µM].
Screening COc1ccc(N2CCN(Cc3nc4c(c(=O)n(C)c(=O)n4C)n3CCc3ccccc3)CC2)cc1 returned Hsp90 Hop PPI -5%, DNA Pol III inh -5%, TsaE inh inactive, Tau fil binding 13µM*, BRCT PPI red -2% and BRCT inh green 1%.
For C=CCCCCCCC=C the results were Hsp90 Hop PPI -2%, DNA Pol III inh -2%, TsaE inh inactive, Tau fil binding 0%, BRCT PPI red 1% and BRCT inh green -2%.
Screening N#Cc1cc2sc3nc4ccccc4n3c2cc1C#N returned Hsp90 Hop PPI -3%, DNA Pol III inh 5%, TsaE inh inactive, Tau fil binding 3%, BRCT PPI red 1% and BRCT inh green -3%.
CS(=O)(=O)N(CC(=O)Nc1ccc2c(c1)OCO2)Cc1ccc(Cl)cc1 was read as Hsp90 Hop PPI -6%, DNA Pol III inh 2%, TsaE inh inactive, Tau fil binding inconclusive, BRCT PPI red -1% and BRCT inh green -1%.
Screening O=c1cc(-c2c(F)c(F)c(F)c(F)c2F)oc2c(F)c(F)c(F)c(F)c12 returned Hsp90 Hop PPI -3%, DNA Pol III inh -5%, TsaE inh inactive, Tau fil binding 16µM*, BRCT PPI red -1% and BRCT inh green -2%.
